# IMPase Li cell: cell-permeable IMPase inhibitors with lithium potentiation. 210,000 compounds, 0.35% hits. CHO-M1 cells, IP1 TR-FRET (IP-One), carbachol + lithium. Potency, µM (highest dose often 59.4 µM), without a hit: at the highest dose activity, negative = IMPase inhibition, hits mostly inhibitors;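 note: IP1 builds up when IMPase is blocked and the TR-FRET signal falls; plate controls were basal vehicle for no effect and high inhibitor control for full effect; nearly all actives have a fitted effect of over 50% in size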
#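 CHO cells stably expressing M1 receptor (2000/well, cultured 16–30 h) treated 30 min at 37C with compound plus low lithium. Cytosolic IP1 by TR-FRET (665/620 ratio and 620 channel) after 10 min lysis; AC50 by Hill fit.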
# RGS12 GoLoco inh: blocks human Gai1 binding to RGS12 GoLoco peptide, red readout; 230,000 compounds, 0.44% hits; P63096; Potency, µM (titrated, usually from 61.6 µM), for the others: at the highest dose activity, negative = inhibition, actives largely listed as inhibitors; Gai1:RGS12 GoLoco peptide FP, rhodamine, 10 min; active = well fitted inhibition curve with a large enough effect, not every such curve was filed as active; inactive = no such curve, though single readings can be large or run the other way; note: % is set by controls: 0 for no effect and ±100 for the full control effect; nearly all actives have a fitted effect of over 30% in size
# Target sequence (P63096 whole entry, looked up): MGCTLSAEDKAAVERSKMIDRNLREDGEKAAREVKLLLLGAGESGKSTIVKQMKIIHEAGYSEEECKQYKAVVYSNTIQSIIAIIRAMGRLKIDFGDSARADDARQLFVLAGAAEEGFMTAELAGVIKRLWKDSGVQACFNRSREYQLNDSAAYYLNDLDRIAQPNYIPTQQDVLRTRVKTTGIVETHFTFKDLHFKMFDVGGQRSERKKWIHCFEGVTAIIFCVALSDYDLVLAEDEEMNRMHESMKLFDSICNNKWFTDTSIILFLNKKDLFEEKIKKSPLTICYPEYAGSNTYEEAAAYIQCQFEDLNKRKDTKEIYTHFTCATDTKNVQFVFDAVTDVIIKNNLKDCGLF
# MBNL1-CUG inh: blocks human MBNL1 binding to CUG repeat RNA; Q9NR56; TR-FRET MBNL1-His/biotin-(CUG)12 binding, 665/545 ratio; Potency, µM (highest dose often 57.5 µM), inactives show top-dose activity change, negative = inhibition, most hits filed as inhibitors; 280,000 compounds, 0.036% hits; AID 2675; active = well fitted inhibition curve with a large enough effect in the signal ratio, with a control signal flat, not every such curve was filed as active; inconclusive = small, poorly fitted or top-dose-only effect, or effect the other way, or a change in a side signal; inactive = no such curve, though single readings can be large or run the other way; the % refers to the signal ratio; note: % is set by controls: 0 for no effect and ±100 for the full control effect
# Target sequence (Q9NR56 whole entry, looked up): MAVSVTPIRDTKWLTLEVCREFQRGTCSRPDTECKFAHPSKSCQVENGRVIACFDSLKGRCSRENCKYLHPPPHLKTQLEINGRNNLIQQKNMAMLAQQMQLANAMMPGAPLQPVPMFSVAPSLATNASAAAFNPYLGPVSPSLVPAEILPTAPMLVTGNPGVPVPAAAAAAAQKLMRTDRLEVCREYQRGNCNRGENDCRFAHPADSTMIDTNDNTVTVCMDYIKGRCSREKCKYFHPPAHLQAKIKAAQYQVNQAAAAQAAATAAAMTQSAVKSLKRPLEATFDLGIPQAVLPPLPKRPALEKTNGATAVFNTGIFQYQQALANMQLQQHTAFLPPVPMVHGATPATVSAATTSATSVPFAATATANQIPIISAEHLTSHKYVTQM
#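 TR-FRET readout: Ex 340 nm, 665/545 nm emission ratio, normalized to buffer-only (basal) and MBNL1-(CUG)12 controls. Complex of MBNL1-His with Biotin-(CUG)12, compounds 92 nM–58 uM, incubated 60 min at room temperature.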
# Tb PFK inh-1: T. brucei PFK enzyme inhibition; O15648; T. brucei PFK, ADP-Glo luminescence; Potency, µM (top dose mostly 57.5 µM), without a hit: at the top dose activity, negative = inhibition, hits mostly inhibitors; 330,000 compounds, 0.17% hits;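 note: 0% = uninhibited 1x PFK enzyme wells and -100% = no-enzyme wells; nearly all actives have a fitted effect of over 60% in size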
#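 Compounds were pin-transferred as a titration series up to 57 uM into substrate buffer (0.5 mM F6P, 0.1 mM ATP, pH 8.0), then 1.25 nM PFK was added and reactions ran 45 min before ADP-Glo detection.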
# NPSR antag: antagonists of human neuropeptide S receptor cAMP signaling; Q6W5P4; CHO-NPSR cells, cAMP TR-FRET, antagonist mode; Potency, µM (top dose mostly 38.3 µM), inactives show at the highest dose activity change, negative = inhibition, usual class: inhibitors; 220,000 compounds, 1% hits; note: % is set by controls: 0 for no effect and ±100 for the full control effect; nearly all actives have a fitted effect of over 50% in size
# TbPFK ATP: orthogonal confirmation of T. brucei phosphofructokinase inhibitors; 1,100 compounds, 47% hits; Potency, µM (doses to about 57.5 µM), for the others: top-dose inhibition; Tb PFK enzyme, ATP depletion, Kinase-Glo Plus luminescence; shares compounds with Tb PFK inh-1; calls by dose curve; note: nearly all actives have a fitted effect of over 60% in size
# Tb PFK inh-2: validation of T. brucei phosphofructokinase inhibitors; shares compounds with Tb PFK inh-1; purified T. brucei PFK, ADP-Glo luminescence, 45 min; Potency, µM (top dose mostly 57.5 µM), inactives show at the highest dose activity change, negative = inhibition, actives largely listed as inhibitors; 1,100 compounds, 41% hits;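 note: plate controls were full PFK enzyme control for no effect and no enzyme control for full effect; nearly all actives have a fitted effect of over 60% in size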
# The depositor's hits bear a star; ? = inconclusive; . = no result given; ! = not active in a repeat; [ ] = dose if it differs, or a comment. This is one part of a sample in which hits are shown more often than they occur. Unless noted, calls come from the whole dose curve; as a rule, active = well fitted curve in the direction sought with a large enough effect; inconclusive = small, poorly fitted or top-dose-only effect, or another doubt; inactive = no such curve, though single readings can be large; an effect the other way counts as inactive or inconclusive. Potency is the fitted concentration of half-maximal effect.
SMILES,IMPase Li cell,RGS12 GoLoco inh,MBNL1-CUG inh,Tb PFK inh-1,NPSR antag,TbPFK ATP,Tb PFK inh-2
O=C1C(=O)N(CCCn2ccnc2)C(c2cccc(Br)c2)/C1=C(\O)c1ccc2c(c1)OCCO2 (centres undefined),.,.,73%,?,.,?,?
O=C(Nc1cnn(Cc2ccc(Cl)c(Cl)c2)c1)C12CC3CC(CC(C3)C1)C2,17%,10%,9%,?,?,?,?
Cc1cc(NS(=O)(=O)c2ccc(NC(=O)/C=C/c3ccc(C)o3)cc2)nc(C)n1,.,-1%,4%,?,3%,-12%,?
Fc1ccc(NCc2cccnc2)cc1F,36%[38.3 µM],-14%,0%,24µM*,6%[46.1 µM],13µM*,27µM*
COc1ccc(NC(=O)CN2C(=O)S/C(=C/c3cccn3-c3ccc(C(=O)O)cc3)C2=O)cc1,.,.,3%,9.5µM*,.,19µM*,?
CC(=O)CSc1nnc(Cc2ccc([N+](=O)[O-])cc2)o1,8%[38.3 µM],-3%,?,?,-3%[46.1 µM],?,-25%
N[C@H](CP(=O)(O)O)C(=O)O,13%,0%,.,.,.,.,.
CN(N=O)c1ccc(O)c(O)c1,17%,4.5µM*,.,.,-14%[46.1 µM],.,.
O=C(NNC(=O)c1cc2ccccc2cc1O)c1cccs1,.,.,14%,?,.,-29%,?
N#Cc1cc2c(nc1SCC(=O)Nc1ccc(Cl)cc1)C1CCN2CC1,8%[38.3 µM],3%,-8%,0%,-22%[46.1 µM],.,.
COc1cccc(CNc2ccc(F)c([N+](=O)[O-])c2)c1O,6%,2%,?,?,-18%,19µM*,30µM*
O=C(COC(=O)Cc1ccc(Cl)c(Cl)c1)Nc1ccc2[nH]c(=O)[nH]c2c1,.,.,.,21µM*,.,?,13µM*
NC(=O)CNC(=O)C1CCCc2c1[nH]c1ccc(Cl)cc21 (centres undefined),23%[38.3 µM],-6%,3%,6µM*,3%[46.1 µM],2.4µM*,3.4µM*
O=S(=O)(O)/C(=C\c1ccccc1)c1ccccc1 (tested in a mixture with another compound),1%,5%[14.2 µM],.,.,.,.,.
C=CCN1CC[C@]23c4c5ccc(O)c4O[C@@H]2/C(=N/N=C2\CC[C@@]4(O)C6Cc7ccc(O)c8c7[C@@]4(CCN6CC=C)[C@@H]2O8)CC[C@@]3(O)C1C5,-3%,-5%,.,.,?,.,.
O=S(=O)(c1ccc2nc(COc3ccc(Cl)cc3Cl)[nH]c2c1)N1CCOCC1,6%[38.3 µM],11%,-11%,?,-27%[46.1 µM],?,?
C=CCNc1nc(C(=O)OCC(=O)c2ccccc2)cs1,.,.,35%,8.5µM*,.,7%,-8%
CN1CCc2nc3sc(C(=O)C45CC6CC(CC(C6)C4)C5)c(N)c3cc2C1,9%[38.3 µM],44%,?,?,-16%[46.1 µM],-34%,?
O=C(CSc1nnc(CNc2ccc(F)cc2)o1)N1CCCc2ccccc21,8%[38.3 µM],0%,5%,27µM*,-3%[46.1 µM],12µM*,27µM*
O=C(NCCc1c[nH]c2ccccc12)OCCSS(=O)(=O)O,12%,9%,-1%,24µM*,2%,24µM*,?
COc1ccc(CCN)cc1O,-12%,11%,.,.,4%[46.1 µM],.,.
CC(Cc1ccccc1)NC(N)=O (centres undefined),.,11%,1%,0%,-2%[7.67 µM],.,.
COC(=O)N1CCN(C(=O)Cc2ccc(Cl)c(Cl)c2)C(CN2CCCC2)C1 (centres undefined),10%,13%,6%,-20%,?,.,.
CN(C)c1ccc(/C=N\NC(=O)c2ccc(Cn3cc(Cl)cn3)cc2)cc1,-4%,10%,52%,12µM*,-30%,2.7µM*,3.4µM*
O=P(NS(=O)(=O)c1ccccc1)(Oc1ccccc1)Oc1ccccc1,23%[38.3 µM],4%,0%,0%,-16%[46.1 µM],.,.
SMILES,IMPase Li cell,RGS12 GoLoco inh,MBNL1-CUG inh,Tb PFK inh-1,NPSR antag,TbPFK ATP,Tb PFK inh-2
CC[C@]12CCCN3CCC4(c5ccccc5NC4C(C(=O)O)C1)C32 (some centres undefined),22%,9%,.,.,.,.,.
CN1CCN(C(=O)Cc2nc3ccccc3[nH]2)CC1,-5%[38.3 µM],-8%,4%,3%,4%[46.1 µM],.,.
O=C(Nc1ccc(Cl)c(Cl)c1)N1CCSC1c1ccco1 (centres undefined),27%[38.3 µM],0%,5%,13µM*,?,12%,-11%
O=[N+]([O-])c1ccccc1CNc1ccc(F)c(Cl)c1,2%,-5%,?,?,-3%,21µM*,?
Cn1nnc2cc(NC(=O)Nc3cccc(Cl)c3)ccc21,.,.,59%,5%,.,.,.
O=C(C(=O)N1CCOCC1)c1cn(CC(=O)N2CCc3ccccc3C2)c2ccccc12,3%,-7%,-6%,?,12%,?,?
Cc1nn(Cc2ccccc2)c(Cl)c1C(=O)O,-4%,10%,-5%,1%,1%,.,.
O=C(Nc1cccc(-c2nnn(CC(=O)N3CCc4ccccc4C3)n2)c1)C1CCC1,19%[38.3 µM],-5%,-2%,24µM*,-27%[46.1 µM],13µM*,?
CC1=C(C(=O)O)N2C(=O)C(NC(=O)c3nn(C)cc3[N+](=O)[O-])C2SC1 (centres undefined),-4%,14%,?,1%,7%,.,.
Cc1c(C(=O)N2CCC3(CC2)OCCO3)oc2ccc(S(=O)(=O)N3CCOCC3)cc12,2%,5%,-14%,-1%,-1%[46.1 µM],.,.
CC(C)(OOC(C)(C)c1ccccc1)c1ccccc1,31%,-3%,.,.,.,.,.
CC/C(=C(\c1ccc(O)cc1)c1ccc(OCCN(C)C)cc1)c1ccccc1,.,17%,2%,3%,10µM*,.,.
CC(C)C1C(=O)N2CCCC2[C@]2(O)O[C@@](NC(=O)[C@@H]3C=C4c5cccc6[nH]cc(c56)C[C@H]4N(C)C3)(C(C)C)C(=O)N12 (some centres undefined),10%,0%,.,.,.,.,.
O=C(CCS(=O)(=O)c1ccc(Br)cc1)NCc1ccco1,.,.,-9%,17µM*,.,2.7µM*,5.4µM*
Cc1ccc(C(=O)NC(=S)Nc2ccc(-c3ccc(CO)o3)cc2)cc1,-1%,-12%,44%,?,31%,5%,0%
Clc1ccc2scc(CN3CCCCC3)c2c1,11%,-2%,-12%,?,3%,?,?

# Assay outcomes from PubChem.
